Experimental data: PubChem BioAssay (Tox21)
“And” between values parts separate entries of the source, which are not always exact repeats. Equal entries are not always repeated. Inconclusive results are not listed. A call without a number means that no potency is given here. Some structures have more than one record in an assay (separate samples or runs), and their calls can disagree. The source made the active and inactive calls. Calls come from the whole dose curve.

assay: qHTS assay for small molecule agonists of the p53 signaling pathway - cell viability (AID 651633); conditions: p53RE-bla HCT-116 viability, ATP luminescence, 16 h; series mostly up to 83.3 µM; note: nearly all actives have a fitted effect of over 30% in size
Procedure, shortened: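 p53RE-bla cells, seeded at 4,000 per well and rested 5 h at 37 C/5% CO2, received compounds in DMSO for 16 h at 37 C. CellTiter-Glo was then added, and luminescence was read after 30 min at room temperature to gauge cytotoxicity.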
Potency is the fitted concentration of half-maximal effect.

Row | Compound | Potency
1 | NC(N)=NC(=O)c1nc(Cl)c(N)nc1N | inactive
2 | NC(=O)c1cnccn1 | inactive
3 | Cc1noc(NS(=O)(=O)c2ccc(N)cc2)c1C | inactive
4 | Nc1ccc(S(=O)(=O)Nc2nccs2)cc1 | inactive
5 | O=c1ccc2ccccc2o1 | inactive
6 | Nc1ccc(O)c(C(=O)O)c1 | inactive
7 | CCOc1ccc(NC(=O)CC(C)O)cc1 (configuration not stated) | inactive
8 | CC(O)CO (configuration not stated) | inactive
9 | O=C(O)CCCCCCCC(=O)O | inactive
10 | O=S(=O)(O)c1ccc2cc(O)ccc2c1 | inactive
11 | CC(O)C(=O)O (configuration not stated) | inactive
12 | Oc1ccc(/C=C/c2cc(O)cc(O)c2)cc1 | inactive and 54.5 µM (active)
13 | NC(=O)c1ccccc1O | inactive
14 | CC(C)[C@@H]1CC[C@@H](C)C[C@H]1O | inactive
15 | C1N2CN3CN1CN(C2)C3 | inactive
16 | CC(O)CN(CCN(CC(C)O)CC(C)O)CC(C)O (configuration not stated) | inactive
17 | Cc1cn([C@H]2C[C@H](N=[N+]=[N-])[C@@H](CO)O2)c(=O)[nH]c1=O | inactive
18 | CCCN(CCC)S(=O)(=O)c1ccc(C(=O)O)cc1 | inactive

Row | Compound | Potency
19 | CC(=O)Nc1nnc(S(N)(=O)=O)s1 | inactive
20 | CCCCOC(=O)CC(CC(=O)OCCCC)(OC(C)=O)C(=O)OCCCC | inactive
21 | NNC(=O)c1ccncc1 | inactive
22 | CCCCC(CC)COC(=O)/C=C/c1ccc(OC)cc1 (configuration not stated) | inactive
23 | NC(=O)NC1NC(=O)NC1=O (configuration not stated) | inactive
24 | OC(Cn1cncn1)(Cn1cncn1)c1ccc(F)cc1F | inactive
25 | COc1ccc2[nH]cc(CCNC(C)=O)c2c1 | inactive
26 | CC(C)(Oc1ccc(C2CC2(Cl)Cl)cc1)C(=O)O (configuration not stated) | inactive
27 | Cc1ccc(O)cc1 | inactive
28 | O=C(O)C(=O)O | inactive
29 | O=c1cc[nH]c(=S)[nH]1 | inactive
30 | Cc1cc(=O)n(-c2ccccc2)n1C | inactive
31 | CCCNC(=O)NS(=O)(=O)c1ccc(Cl)cc1 | inactive
32 | Nc1ccn([C@H]2CC[C@@H](CO)O2)c(=O)n1 | inactive
33 | CC(=O)NS(=O)(=O)c1ccc(N)cc1 | inactive
34 | O=C(O)CCC(=O)O | inactive
35 | Nc1ccc(C(=O)O)cc1 | inactive
36 | NC(N)=O | inactive

assay: qHTS assay for small molecules that induce genotoxicity in human embryonic kidney cells expressing luciferase-tagged ATAD5 - cell viability (AID 651634); conditions: HEK293T ATAD5-luc cells viability, CellTiter-Fluor, 15.5 h; series mostly up to 83.3 µM; note: nearly all actives have a fitted effect of over 25% in size
Procedure, shortened: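 Cytotoxicity counter-readout: after 15.5 hr compound treatment at 37C, live-cell protease activity in ATAD5-luciferase HEK293T cells measured by CellTiter-Fluor fluorescence, 30 min development at 37C.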

Row | Compound | Potency
37 | NC(N)=NC(=O)c1nc(Cl)c(N)nc1N | inactive
38 | NC(=O)c1cnccn1 | inactive
39 | Cc1noc(NS(=O)(=O)c2ccc(N)cc2)c1C | inactive
40 | Nc1ccc(S(=O)(=O)Nc2nccs2)cc1 | inactive
41 | O=c1ccc2ccccc2o1 | inactive
42 | Nc1ccc(O)c(C(=O)O)c1 | inactive
43 | CCOc1ccc(NC(=O)CC(C)O)cc1 (configuration not stated) | inactive
44 | CC(O)CO (configuration not stated) | inactive
45 | O=C(O)CCCCCCCC(=O)O | inactive
46 | O=S(=O)(O)c1ccc2cc(O)ccc2c1 | inactive
47 | CC(O)C(=O)O (configuration not stated) | inactive
48 | Oc1ccc(/C=C/c2cc(O)cc(O)c2)cc1 | 24.3 µM (active)
49 | NC(=O)c1ccccc1O | inactive
50 | CC(C)[C@@H]1CC[C@@H](C)C[C@H]1O | inactive
51 | C1N2CN3CN1CN(C2)C3 | inactive
52 | CC(O)CN(CCN(CC(C)O)CC(C)O)CC(C)O (configuration not stated) | inactive
53 | CCCN(CCC)S(=O)(=O)c1ccc(C(=O)O)cc1 | inactive
54 | CC(=O)Nc1nnc(S(N)(=O)=O)s1 | inactive

Row | Compound | Potency
55 | CCCCOC(=O)CC(CC(=O)OCCCC)(OC(C)=O)C(=O)OCCCC | inactive
56 | NNC(=O)c1ccncc1 | inactive
57 | CCCCC(CC)COC(=O)/C=C/c1ccc(OC)cc1 (configuration not stated) | inactive
58 | NC(=O)NC1NC(=O)NC1=O (configuration not stated) | inactive
59 | OC(Cn1cncn1)(Cn1cncn1)c1ccc(F)cc1F | inactive
60 | COc1ccc2[nH]cc(CCNC(C)=O)c2c1 | inactive
61 | CC(C)(Oc1ccc(C2CC2(Cl)Cl)cc1)C(=O)O (configuration not stated) | inactive
62 | Cc1ccc(O)cc1 | inactive
63 | O=C(O)C(=O)O | inactive
64 | O=c1cc[nH]c(=S)[nH]1 | inactive
65 | Cc1cc(=O)n(-c2ccccc2)n1C | inactive
66 | CCCNC(=O)NS(=O)(=O)c1ccc(Cl)cc1 | inactive
67 | Nc1ccn([C@H]2CC[C@@H](CO)O2)c(=O)n1 | inactive
68 | CC(=O)NS(=O)(=O)c1ccc(N)cc1 | inactive
69 | O=C(O)CCC(=O)O | inactive
70 | Nc1ccc(C(=O)O)cc1 | inactive
71 | NC(N)=O | inactive

assay: qHTS assay for small molecule disruptors of the mitochondrial membrane potential - cell viability (AID 720634); conditions: HepG2 viability, ATP luminescence (CellTiter-Glo), 1 h; series mostly up to 83.2 µM; note: nearly all actives have a fitted effect of over 20% in size
Procedure, shortened: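 Cytotoxicity was quantified from ATP content by CellTiter-Glo luminescence in the same wells as the MMP dye read-out. HepG2 (2,000 cells/well) were plated overnight and exposed to compounds for 1 hr at 37 C.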

Row | Compound | Potency
72 | NC(N)=NC(=O)c1nc(Cl)c(N)nc1N | inactive
73 | NC(=O)c1cnccn1 | inactive
74 | Cc1noc(NS(=O)(=O)c2ccc(N)cc2)c1C | inactive
75 | Nc1ccc(S(=O)(=O)Nc2nccs2)cc1 | inactive
76 | O=c1ccc2ccccc2o1 | inactive
77 | Nc1ccc(O)c(C(=O)O)c1 | inactive
78 | CCOc1ccc(NC(=O)CC(C)O)cc1 (configuration not stated) | inactive
79 | CC(O)CO (configuration not stated) | inactive
80 | O=C(O)CCCCCCCC(=O)O | inactive
81 | O=S(=O)(O)c1ccc2cc(O)ccc2c1 | inactive
82 | CC(O)C(=O)O (configuration not stated) | inactive
83 | Oc1ccc(/C=C/c2cc(O)cc(O)c2)cc1 | inactive
84 | NC(=O)c1ccccc1O | inactive
85 | CC(C)[C@@H]1CC[C@@H](C)C[C@H]1O | inactive
86 | C1N2CN3CN1CN(C2)C3 | inactive
87 | CC(O)CN(CCN(CC(C)O)CC(C)O)CC(C)O (configuration not stated) | inactive
88 | Cc1cn([C@H]2C[C@H](N=[N+]=[N-])[C@@H](CO)O2)c(=O)[nH]c1=O | inactive
89 | CCCN(CCC)S(=O)(=O)c1ccc(C(=O)O)cc1 | inactive

Row | Compound | Potency
90 | CC(=O)Nc1nnc(S(N)(=O)=O)s1 | inactive
91 | CCCCOC(=O)CC(CC(=O)OCCCC)(OC(C)=O)C(=O)OCCCC | inactive and 7.78 µM (active)
92 | NNC(=O)c1ccncc1 | inactive
93 | CCCCC(CC)COC(=O)/C=C/c1ccc(OC)cc1 (configuration not stated) | inactive
94 | NC(=O)NC1NC(=O)NC1=O (configuration not stated) | inactive
95 | OC(Cn1cncn1)(Cn1cncn1)c1ccc(F)cc1F | inactive
96 | COc1ccc2[nH]cc(CCNC(C)=O)c2c1 | inactive
97 | CC(C)(Oc1ccc(C2CC2(Cl)Cl)cc1)C(=O)O (configuration not stated) | inactive
98 | Cc1ccc(O)cc1 | inactive
99 | O=C(O)C(=O)O | inactive
100 | O=c1cc[nH]c(=S)[nH]1 | inactive
101 | Cc1cc(=O)n(-c2ccccc2)n1C | inactive
102 | CCCNC(=O)NS(=O)(=O)c1ccc(Cl)cc1 | inactive
103 | Nc1ccn([C@H]2CC[C@@H](CO)O2)c(=O)n1 | inactive
104 | CC(=O)NS(=O)(=O)c1ccc(N)cc1 | inactive
105 | O=C(O)CCC(=O)O | inactive
106 | Nc1ccc(C(=O)O)cc1 | inactive
107 | NC(N)=O | inactive
